mHTT CaM bind – mutant huntingtin-calmodulin interaction inhibitors – biochemical, AlphaScreen, primary screen | AlphaScreen His-mHTT/GST-CaM binding, luminescence | inhibition, % at 15 µM | hit rate 3.6% among 190,000;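 further: 0% = both proteins with DMSO and 100% = one protein alone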
Pf apPOL block – Pf-apPOL inhibitors, biochemical, fluorescence | Recombinant Pf-apPOL, molecular beacon fluorescence, 1.5 h | hit rate 0.25% among 210,000 | inhibition, % at 10 µM | AID 1794808, 2022 | Plasmodium falciparum apicoplast DNA polymerase (apPOL)
The depositor's hits bear a star; ! = not active in a repeat. This is one part of a sample in which hits are shown more often than they occur. No stated cut-off is given here; in the data, active means inhibition above about 50%; inactive means the rest.

CC[N+]1(CC(O)COc2ccc(C34CC5CC(CC(C5)C3)C4)cc2)CCCC1 (centres undefined) was read as mHTT CaM bind 28 and Pf apPOL block -3.
`O=c1c2ccccc2nc2c3ccccc3c(NCc3ccccn3)nn12` gave mHTT CaM bind 81* and Pf apPOL block 0.
For Cc1oc2ccn(Cc3cccc(F)c3)c(=O)c2c1C(=O)N1CCCCC1 the results were mHTT CaM bind 1 and Pf apPOL block -1.
Oc1ccc(F)cc1C1=NNC(c2cccs2)C1 (centres undefined) was read as mHTT CaM bind 49 and Pf apPOL block -2.
CC1CC(OCC(O)CN2CCC(CN3C(=O)c4cccc5cccc(c45)C3=O)CC2)CC(C)(C)C1 (centres undefined) was read as mHTT CaM bind 37 and Pf apPOL block 77*.
`COc1ccc(C2=NN3C(C2)c2cccc(OC)c2OC32CCCCC2)cc1OC` (centres undefined) gave mHTT CaM bind 52* and Pf apPOL block -10.
`Nc1ccc(Oc2cccc(Oc3ccc(N)cc3)c2)cc1` gave mHTT CaM bind 52* and Pf apPOL block -18.
`O=C1N=c2ccc(Br)cc2=C1c1sc(=O)n(-c2ccccc2)c1O` gave mHTT CaM bind 8 and Pf apPOL block -6.
`O=C1OCCN1C(=O)[C@H]1[C@H](c2ccc([N+](=O)[O-])cc2)C(c2ccc(F)cc2)=NN1c1ccc(Br)cc1` gave mHTT CaM bind 65* and Pf apPOL block -6.
`CN(Cc1ccccc1)S(=O)(=O)c1cc(Cl)ccc1Cl` gave mHTT CaM bind -11 and Pf apPOL block 1.
`Cc1cc(C)nc(SCC(=O)NCc2ccco2)n1` gave mHTT CaM bind -6 and Pf apPOL block 1.
For O=[N+]([O-])c1cccc(C2Nc3c(cccc3C(F)(F)F)C3C=CCC32)c1 (centres undefined) the results were mHTT CaM bind 58* and Pf apPOL block 1.
COc1ccccc1N1CCN(C(=O)c2cn(-c3ccc(F)cc3F)c(=O)c3ccccc23)CC1 was read as mHTT CaM bind 36 and Pf apPOL block -4.
For CC(C(=O)Nc1cccc2c1C(=O)c1ccccc1-2)N1C(=O)C2C3C=CC(C3)C2C1=O (centres undefined) the results were mHTT CaM bind 61* and Pf apPOL block -1.
COc1ccc(Cl)cc1NC(=O)N1CCn2cccc2C1Cc1ccccc1 (centres undefined) was read as mHTT CaM bind 62* and Pf apPOL block -2.
O=C(Cc1cccs1)N1CCC(Nc2ncnc3c2CCC3)C1 (centres undefined) was read as mHTT CaM bind 9 and Pf apPOL block 11.
For Cc1ccc(CNC(=O)CCC(=O)Nc2nc(-c3cc4cc(Cl)ccc4oc3=O)cs2)o1 the results were mHTT CaM bind 3 and Pf apPOL block 15.
Screening O=C(CSc1cn(Cc2ccccc2Cl)c2ccccc12)Nc1nccs1 returned mHTT CaM bind 5 and Pf apPOL block -3.
`CCOc1ccc(CN2CCc3nc(N4CCC(C)CC4)ncc3C2)cc1` gave mHTT CaM bind 27 and Pf apPOL block -4.
`CC(C)(C)c1cc(O)c(C(C)(C)C)cc1O` gave mHTT CaM bind 12 and Pf apPOL block 49.
Screening COc1ccc([C@@H]2C[C@@H](c3ccccc3)Oc3cc(C)cc(C)c32)cc1 returned mHTT CaM bind -8 and Pf apPOL block -6.
Screening CCCN(C)C(=O)C1CCCN(c2cnn(C)c(=O)c2)C1 (centres undefined) returned mHTT CaM bind -2 and Pf apPOL block -4.
COc1ccc(NC(=O)CN2C(=O)C(c3ccccc3)=NC23CCCCCC3)cc1 was read as mHTT CaM bind 9 and Pf apPOL block -11.
`Cc1ccsc1C(=O)N1CCCN(C2CCN(Cc3ccc(F)cc3)C2=O)CC1` (centres undefined) gave mHTT CaM bind 64* and Pf apPOL block 8.
`Cc1nnc(NC(=O)c2csc(Nc3ncccn3)n2)s1` gave mHTT CaM bind -9 and Pf apPOL block -7.
CC(C)C(=O)NC(c1cccs1)c1cc(Cl)c2cccnc2c1O (centres undefined) was read as mHTT CaM bind 18 and Pf apPOL block 16.
For COc1ccccc1-n1c(CSc2ccccc2[N+](=O)[O-])n[nH]c1=S the results were Pf apPOL block 1.
Cc1cc(=O)n(CC(O)c2ccccc2Cl)c(N2CCCC2)n1 (centres undefined) was read as mHTT CaM bind 8 and Pf apPOL block 3.
`COc1ccc(C2C(C#N)=C(S)NC3=C2C(=O)CC(C)(C)C3)cc1OC` (centres undefined) gave mHTT CaM bind 21 and Pf apPOL block -7.
Screening O=C(NC1CCCCC1)c1ccc2c3c(onc13)-c1ccccc1C2=O returned mHTT CaM bind 42 and Pf apPOL block 2.
`COc1ccc(OC)c(N2C(=O)CC(Sc3nc4ccccc4s3)C2=O)c1` (centres undefined) gave mHTT CaM bind 51*! and Pf apPOL block -2.
Screening COc1ccc(C(C)NC=O)cc1OC (centres undefined) returned mHTT CaM bind -3 and Pf apPOL block -10.
`COc1ccc(NC2=C(N(C)C)C(=O)c3ccccc3C2=O)cc1` gave mHTT CaM bind 63* and Pf apPOL block -5.
For O=C1OC(c2ccc(Cl)cc2)=N/C1=C\C=C\c1ccco1 the results were mHTT CaM bind 68* and Pf apPOL block 4.
For COc1ccc(C=C2Oc3c(ccc4c3CN(CCN3CCOCC3)CO4)C2=O)c(OC)c1 the results were mHTT CaM bind 55* and Pf apPOL block -36.
For CC(=O)c1ccc(S(=O)(=O)NCC2CCN(C(=O)NC(C)(C)C)CC2)cc1 the results were mHTT CaM bind 0 and Pf apPOL block -7.
For O=C1CCS(=O)(=O)N1c1ccc(S(=O)(=O)N2CCc3ccccc3C2)cc1 the results were mHTT CaM bind -9 and Pf apPOL block -4.
For COc1cc(OC)cc(C(=O)N2CCc3c(c(C(=O)NCc4ccccc4)nn3C)C2)c1 the results were mHTT CaM bind 75* and Pf apPOL block -3.
Screening CC1CC(=O)N(c2ccc(N3CC4(C)CC3CC(C)(C)C4)c([N+](=O)[O-])c2)C1=O (centres undefined) returned mHTT CaM bind 37 and Pf apPOL block -18.
COC(=O)c1ccc(NC(=O)CSc2cc(N3CCCC3)ncn2)cc1 was read as mHTT CaM bind -14 and Pf apPOL block -11.
Cc1ccc(C2=NNC(C)(CC(=O)Nc3ccccc3)S2)cc1 (centres undefined) was read as mHTT CaM bind 72* and Pf apPOL block 1.
`CC(=O)Nc1ccccc1NC(=O)Cc1ccc(Cl)cc1` gave mHTT CaM bind -1 and Pf apPOL block 95*.
`O=C(NCCC1CCN(C(=O)Nc2cccc(Cl)c2)CC1)c1ccccc1F` gave mHTT CaM bind -11 and Pf apPOL block 1.
O=C(Nc1nnc2n1CCS2)c1c(F)cccc1F was read as mHTT CaM bind 16 and Pf apPOL block 2.
Screening COc1ccccc1C(=O)Nc1c2c(nn1-c1ccccc1C)CS(=O)(=O)C2 returned mHTT CaM bind 8 and Pf apPOL block -1.
CC(C)CNC(=O)c1cn2cc(-c3ccc(Cl)cc3)ccc2n1 was read as mHTT CaM bind 4 and Pf apPOL block -11.
Screening Cc1ccc(NC(=O)C2CCCN(c3nccc4sccc34)C2)cc1F (centres undefined) returned mHTT CaM bind -5 and Pf apPOL block -7.
`CCN(CC)c1ccc(/C=C(\C#N)c2[nH]nc(N)c2C#N)c(OC)c1` gave mHTT CaM bind 60* and Pf apPOL block 0.

High-throughput results from PubChem.
